# About 2,600 (0.84%) of roughly 310,000 compounds were called active.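 How the source made its calls: active means B-score over 3 SD under the library average, and starting fluorescence ratio not unusually high; inactive means the rest.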 The list comes from a sample in which actives are over-represented; it also holds similar structures and randomly drawn compounds.
# Biological target: High affinity choline transporter 1 (Homo sapiens) (UniProt Q9GZV3)
# Assay: inhibits the human high affinity choline transporter (AID 488975);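 on B-score: choline stimulus applied at its EC90 after an EC20 pre-addition; B-score computed on integrated fluorescence ratio after choline addition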
# Conditions: CHT-expressing cells, membrane potential dye, choline response, at 10 µM; hits give low values
# Sequence of High affinity choline transporter 1 (Homo sapiens) (Q9GZV3 whole entry, looked up): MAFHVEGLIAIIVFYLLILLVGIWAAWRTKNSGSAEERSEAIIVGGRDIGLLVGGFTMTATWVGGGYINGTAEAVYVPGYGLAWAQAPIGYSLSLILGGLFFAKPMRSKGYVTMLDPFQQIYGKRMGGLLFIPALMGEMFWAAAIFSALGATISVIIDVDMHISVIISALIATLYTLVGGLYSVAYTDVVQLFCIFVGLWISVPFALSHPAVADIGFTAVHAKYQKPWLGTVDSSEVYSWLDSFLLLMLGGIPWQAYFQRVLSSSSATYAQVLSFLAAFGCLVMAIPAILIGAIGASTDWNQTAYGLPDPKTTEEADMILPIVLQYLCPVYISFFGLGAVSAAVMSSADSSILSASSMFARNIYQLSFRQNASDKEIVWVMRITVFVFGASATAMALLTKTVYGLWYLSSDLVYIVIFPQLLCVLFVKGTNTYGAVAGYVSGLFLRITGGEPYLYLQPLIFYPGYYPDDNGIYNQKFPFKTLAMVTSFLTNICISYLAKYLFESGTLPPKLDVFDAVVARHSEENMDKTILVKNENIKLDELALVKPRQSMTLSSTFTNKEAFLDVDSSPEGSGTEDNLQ
row,Compound,B-score
1,Cn1c(=N)n(CC(O)c2ccccc2)c2ccccc21 (centres undefined),inactive
2,Cc1cccc(C)c1-n1c(C)cc(/C=C2\C(=O)NN(c3ccccc3)C2=O)c1C,inactive
3,C/C(=N\Nc1ncc(Cl)cc1Cl)c1cccs1,inactive
4,CCC1CCCCN1CCCNC(=O)C1CCC(Cn2c(=O)[nH]c3ccccc3c2=O)CC1 (centres undefined),inactive
5,CCN(C(=O)COC(=O)C1CCN(S(=O)(=O)c2ccc(C)c(C)c2)CC1)C1CCS(=O)(=O)C1 (centres undefined),inactive
6,COc1ccc(/C=C2\SC(=S)N(CCC(=O)Nc3ccccn3)C2=O)cc1OC,inactive
7,CN(c1ccccc1)S(=O)(=O)c1ccc(Cl)c(C(=O)OCC(=O)NCc2ccco2)c1,inactive
8,Cc1cccc(NC(=O)c2nc(S(=O)(=O)Cc3ccccc3)ncc2Cl)c1,inactive
9,C=CCn1cnc2scc(-c3ccccc3)c2c1=O,inactive
10,O=C(/C=C/c1ccc(F)cc1)Nc1cccc(S(=O)(=O)Nc2cccc(C(F)(F)F)c2)c1,inactive
11,Cc1cc(C)c(S(=O)(=O)n2cc(C(C)C(N)C(=O)O)c3ccccc32)c(C)c1 (centres undefined),inactive
12,CC(C)n1cnc2c(Nc3cccc(Cl)c3)nc(N(CCO)CCCO)nc21,-7.57 (active)
13,CCc1ccc2c(c1)C(c1ccc([N+](=O)[O-])cc1)=NNC(c1ccccc1)=N2,inactive
14,CC(Oc1cccc(Cl)c1)C(=O)Nc1ccc(S(=O)(=O)Nc2ncccn2)cc1 (centres undefined),inactive
15,O=C(O)c1ccc(N/N=C/c2cn(-c3ccccc3)nc2-c2cccs2)cc1,-5.81 (active)
16,CCC(=O)Nc1nnc(S(=O)(=O)N(CC(C)C)c2ccccc2)s1,-5.75 (active)
17,O=C(Nc1ncccc1O)c1ccc(S(=O)(=O)N2CCCCCC2)cc1,inactive
18,CCS(=O)(=O)C1=NSC2=NC(=O)/C(=C\c3cc(C)n(-c4cccc(OC)c4)c3C)C(=N)N21,inactive
19,O=C(NCCCN1CCCC1=O)c1ccc(S(=O)(=O)Nc2ccccc2)cc1,inactive
20,CN(/N=C/c1ccccc1)C(=S)c1ccccc1,inactive
21,CCCCCC(=O)N1CCN(S(=O)(=O)c2ccc3c(c2)OCCCO3)CC1,inactive
22,Cc1ccc(SC(CC(=O)c2ccc(C(C)(C)C)cc2)C(=O)O)cc1 (centres undefined),-8.41 (active)
23,CC1(C)CC(=O)c2ccc(O)cc2O1,inactive
24,O=C(Cn1ncc2c3ccccc3n(Cc3ccccc3)c2c1=O)NCc1ccccn1,inactive
25,CCOc1ccc(S(=O)(=O)Nc2ccc(C(=O)NCCCN3CCCC3=O)cc2)cc1,inactive
26,O=C(Nc1ccn(Cc2ccccc2)n1)c1n[nH]c([N+](=O)[O-])c1Cl,-5.17 (active)

row,Compound,B-score
1,O=S(=O)(Cc1cc(Sc2ccccc2)nc(-c2ccccc2)n1)c1ccccc1,inactive
2,CCN(CC)CCC(c1ccc2c(c1)OCO2)c1c(OC)cc(OC)c2c(-c3ccccc3)cc(=O)oc12 (centres undefined),-6.84 (active)
3,CCOC(=O)c1cc(C(C)C)sc1NC(=O)COC(=O)c1nccnc1N,inactive
4,Nc1c(-c2ccccc2)nnn1Cc1ccccc1,inactive
5,CCC(C)NC(=O)c1ccc(N2CCC3(CC2)OCCO3)c([N+](=O)[O-])c1 (centres undefined),inactive
6,O=C(CCCCCN1C(=O)c2cccc3cccc(c23)C1=O)NCc1ccco1,inactive
7,CC(=O)N1CCN(C(=O)c2cc(-c3ccc(C)o3)nc3ccccc23)CC1,inactive
8,O=C(NC1C2CC3CC(C2)CC1C3)c1ccc(N2CCNCC2)c([N+](=O)[O-])c1 (centres undefined),-5.53 (active)
9,Cc1ccc(-c2nn(-c3ccccc3)cc2/C=C/C(=O)Nc2cccc(S(N)(=O)=O)c2)cc1,inactive
10,COc1ccc(NC(=O)c2ccccc2[N+](=O)[O-])cc1OC,inactive
11,COc1ccccc1NC(=O)C(C)OC(=O)c1ccc(-n2cnnn2)cc1 (centres undefined),inactive
12,CCOc1ccc(CCNC(=O)COC(=O)c2c(OC)cccc2OC)cc1OCC,inactive
13,COc1cnn(-c2ccc([N+](=O)[O-])cc2)c(=O)c1Cl,inactive
14,COc1ccc(C(=O)N(Cc2ccccc2)c2ccc(C)cc2)cc1S(=O)(=O)N1CCOCC1,inactive
15,CC(=O)NCC(O)c1ccc([N+](=O)[O-])cc1 (centres undefined),inactive
16,O=C1c2cccc3cccc(c23)C(=O)N1CCCCCc1n[nH]c(=S)o1,-5.24 (active)
17,O=C(Nc1nonc1-c1ccc(Cl)cc1)c1ccco1,-5.55 (active)
18,Cc1cc(C)c(S(=O)(=O)NCC(c2ccc3c(c2)OCO3)N2CCOCC2)c(C)c1 (centres undefined),inactive
19,CC(=O)c1ccc(NC(=O)C2CCCN2S(=O)(=O)c2cccs2)cc1 (centres undefined),inactive
20,Cc1sc2ncnc(N3CCC(C(=O)NNC(=O)c4ccc(F)cc4)CC3)c2c1C,inactive
21,O=S(=O)(c1cccc(-c2cn3ccccc3n2)c1)N1CCCC1,inactive
22,Cc1ccc2nc(SCC(=O)Nc3cccc4ccccc34)nc(=O)n2c1,inactive
23,Cc1nc2ccccc2c(=O)n1-c1ccc(F)c(NC(=O)c2cccs2)c1,inactive
24,O=C(O)c1ccc(/C=N/NC(=O)c2ccc(Br)cc2)cc1,inactive
25,COc1ccc2oc(C(=O)OCC(=O)N(CC(C)C)c3c(N)n(Cc4ccccc4)c(=O)[nH]c3=O)c(C)c2c1,inactive
26,O=C(Nn1c(SCc2ccc([N+](=O)[O-])cc2)nc2ccccc2c1=O)c1ccc(F)cc1,inactive

row,Compound,B-score
1,CC1(c2ccccc2)NC(=O)N(CC(=O)Nc2cc(Cl)ccc2N2CCOCC2)C1=O (centres undefined),inactive
2,O=C(Cn1ncc2c3ccccc3n(Cc3ccccc3)c2c1=O)NCCCN1CCOCC1,-8.06 (active)
3,Cc1cc(NS(=O)(=O)c2ccc(NC(=O)c3cccc(OC(F)F)c3)cc2)nc(C)n1,inactive
4,COc1ccccc1/C=N/Nc1nc(C)c(C(C)=O)s1,inactive
5,Cc1cc(/C=C2/C(=N)N3C(=NC2=O)SN=C3S(C)(=O)=O)c(C)n1-c1ccccc1,inactive
6,Cc1ccc(-c2cc(C(=O)NC3CCN(Cc4ccccc4)CC3)c3ccccc3n2)cc1,inactive
7,CCCC[C@@H]1CN=C(N)N1CCc1cccc(F)c1,inactive
8,CCCCn1c(N)c(N(CC(C)C)C(=O)c2ccc(-n3c(C)ccc3C)cc2)c(=O)[nH]c1=O,inactive
9,CCNC(=O)CC1C(=O)N(c2ccc(F)cc2)C(=O)N1CCc1sccc1C (centres undefined),-5.75 (active)
10,COc1ccc(S(=O)(=O)N2CCOC23CCN(S(=O)(=O)c2ccc([N+](=O)[O-])cc2)CC3)cc1,inactive
11,CC(C(=O)NC1CCS(=O)(=O)C1)N1C(=O)/C(=C/c2ccc(Cl)cc2)SC1=S (centres undefined),-8.07 (active)
12,COc1ccc(OCCCC(=O)Oc2ccc(OC)cc2)cc1,inactive
13,CSc1nnc(NC(=O)c2nc(S(=O)(=O)Cc3ccc(C)cc3)ncc2Cl)s1,inactive
14,Cn1cccc1C(=O)NNC(=O)COc1ccc(Br)cc1,inactive
15,COc1cc(NC(=O)CSC(=S)N2CCCC2)c(OC)cc1Cl,inactive
16,CCCCn1c(=O)c(C(C)=O)c(O)c2ccccc21,inactive
17,COc1ccc(-n2nnnc2CNC(=O)c2ccc3ccccc3c2)cc1,-5.47 (active)
18,CCC(C)c1ccc(O)c(/C=N/O)c1 (centres undefined),inactive
19,O=C1Nc2ccccc2C12Nc1ccccc1S2 (centres undefined),inactive
20,Cc1cccc(Nc2nc(NCCO)nc(N3CCCC3)n2)c1,inactive
21,Cc1c(Cl)cccc1NC(=O)NCc1ccc(C)n1C,inactive
22,CN1CCCN(S(=O)(=O)c2ccc3c(c2)OCCO3)CC1,inactive
23,COc1ccccc1OCCCCCCN1CCN(C)CC1,inactive
24,COc1ccc(C(=O)NC2CC2)cc1OC1CCN(Cc2cnn(C)c2)CC1,inactive
25,COc1ccc(C(=O)NNC(=S)NC(=O)c2ccccc2[N+](=O)[O-])cc1,inactive
26,Cc1ccc(NC(=O)COc2coc(CN3CCc4ccccc4C3)cc2=O)cc1Cl,inactive

row,Compound,B-score
1,CC(=O)Nc1nc2c(s1)C(=O)NCC(C)(C)C2,-5.07 (active)
2,CCCn1c(C)cc(-c2csc(NC(=O)CCc3nc4ccccc4c(=O)[nH]3)n2)c1C,inactive
3,Nc1nc(NCC(=O)O)nc(N2CCCCCC2)c1[N+](=O)[O-],inactive
4,COc1ccc(C(=O)NC(Cc2ccc(OC(=O)c3ccc(OC)cc3)cc2)C(=O)O)cc1 (centres undefined),-5.4 (active)
5,CCCNC(=O)c1ccc(N2CCC3(CC2)CC(c2cccc(Br)c2)=NO3)c(NC(=O)c2ccco2)c1,inactive
6,Cc1cccc(C(=O)NCCCN2CCCC2=O)c1,inactive
7,O=[N+]([O-])c1cc(Cl)cc(/C=N/NC(=S)Nc2cc(S(=O)(=O)N3CCOCC3)ccc2Cl)c1O,-11.3 (active)
8,CCOC(=O)C1CCN(c2ncnc3c2oc2ccc(Br)cc23)CC1,inactive
9,O=S(=O)(c1cccc(-c2nnc(SC(F)F)n2-c2ccccc2)c1)N1CCCCC1,-6.54 (active)
10,O=C(NCc1cccs1)C1CCN(S(=O)(=O)c2ccc(Cl)cc2)CC1,inactive
11,O=C(O)CC1=C(Nc2ccccc2)C(=O)N(c2ccccc2)C1c1ccc(Cl)cc1 (centres undefined),-9.58 (active)
12,CCNC(=O)CC1C(=O)N(c2ccc(F)cc2)C(=O)N1Cc1cccs1 (centres undefined),inactive
13,O=C(CN1C(=O)NC2(CCCC2)C1=O)OCCOc1ccc(F)cc1,inactive
14,O=C(CSC1=NS(=O)(=O)c2cc(F)ccc2N1)Nc1ccccc1F,inactive
15,C/C(=N\NC(=O)c1cccc(N2CCCC2=O)c1)c1ccc(N)cc1,inactive
16,Brc1cnc2ccccc2c1N1CCCCC1,inactive
17,COCCNC(=O)c1ccc(-n2c(SCc3cccnc3)nc3ccccc3c2=O)cc1,inactive
18,O=C(N/N=C/c1cc(Br)c(O)c([N+](=O)[O-])c1)C(O)(c1ccccc1)c1ccccc1,inactive
19,CC(Oc1ccc(Br)cc1)C(=O)NCC(c1ccco1)N1CCCCC1 (centres undefined),inactive
20,[O-][n+]1ccc(OCc2ccccc2)cc1,inactive
21,CCOC(=O)C(Cc1ccccc1)NC(=O)CCC(=O)c1ccc(OC)cc1 (centres undefined),inactive
22,Cc1ccc(CNC(=O)c2cc(-c3ccccc3C)n(CC3CC(c4cccc([N+](=O)[O-])c4)=NO3)n2)cc1 (centres undefined),inactive
23,Cc1ccc(S(=O)(=O)N2CCOCC2)cc1C(=O)Nc1ccccc1N1CCCC1,inactive
24,CC(=O)OCCOCn1cnn2c(=O)c(Br)c(C)nc12,-5.09 (active)
25,O=C(CCc1ccccc1)NNC(=O)c1ccc(Br)cc1,inactive
26,COCC(=O)Nc1c(C(=O)N2CCCC2)oc2ccccc12,inactive

# From PubChem BioAssay AID488975 (Johns Hopkins Ion Channel Center, 2010)
